Assay outcomes as filed in PubChem BioAssay.
697 NFkB inh: lowers PMA/ionomycin-induced NF-kB signal in 697 B cells; AID 435022; inhibition, % at 4 µM; 697 B-cell NF-kB luciferase reporter, 16 h; 330,000 compounds, 0.33% hits; in the data active = inhibition above about 35%
TMEM16A act: activators or potentiators of mouse TMEM16A chloride channel | Q8BHY3 | HEK293 TMEM16A/YFP-H148Q/I152L, iodide quench fluorescence; hits give low values | B-score at 10 µM | 340,000 compounds, 0.3% hits | AID 623877;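 active = fluorescence-ratio B-score plate-corrected deviation score at least 3 library SD below zero, with starting fluorescence score within 5 deviations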;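 also: channel opened by trigger with iodide after compound preincubation; score built on the fluorescence ratio of max minus min over baseline; more negative score means more quench and so TMEM16A activation or potentiation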
Target sequence (Q8BHY3 whole entry, looked up): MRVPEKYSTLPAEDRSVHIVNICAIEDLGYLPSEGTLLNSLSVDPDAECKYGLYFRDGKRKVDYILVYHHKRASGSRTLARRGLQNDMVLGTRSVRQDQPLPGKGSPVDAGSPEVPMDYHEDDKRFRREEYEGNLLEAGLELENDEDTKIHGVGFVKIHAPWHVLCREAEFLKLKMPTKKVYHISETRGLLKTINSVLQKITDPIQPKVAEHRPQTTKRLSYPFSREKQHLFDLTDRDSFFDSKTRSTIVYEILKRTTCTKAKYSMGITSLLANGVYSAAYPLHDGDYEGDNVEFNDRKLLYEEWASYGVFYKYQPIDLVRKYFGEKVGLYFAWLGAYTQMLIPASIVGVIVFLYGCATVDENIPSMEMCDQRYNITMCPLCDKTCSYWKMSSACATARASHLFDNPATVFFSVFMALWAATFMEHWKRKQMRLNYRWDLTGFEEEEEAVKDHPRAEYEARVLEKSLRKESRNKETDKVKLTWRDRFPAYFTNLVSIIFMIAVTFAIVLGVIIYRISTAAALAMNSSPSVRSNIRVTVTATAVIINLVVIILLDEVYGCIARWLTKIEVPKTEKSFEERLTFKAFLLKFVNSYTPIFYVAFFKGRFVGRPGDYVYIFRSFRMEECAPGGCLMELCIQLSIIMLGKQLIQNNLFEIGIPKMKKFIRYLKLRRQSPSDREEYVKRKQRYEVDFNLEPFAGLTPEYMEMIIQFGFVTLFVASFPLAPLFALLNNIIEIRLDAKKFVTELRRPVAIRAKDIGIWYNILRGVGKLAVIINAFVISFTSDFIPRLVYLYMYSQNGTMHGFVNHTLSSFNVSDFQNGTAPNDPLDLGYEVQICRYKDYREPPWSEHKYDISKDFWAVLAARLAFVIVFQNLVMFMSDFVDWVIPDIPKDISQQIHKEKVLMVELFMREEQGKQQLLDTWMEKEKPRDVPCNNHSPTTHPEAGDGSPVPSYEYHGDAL
TMEM16A inh: mouse TMEM16A channel inhibition, primary screen | AID 588511 | Q8BHY3 | normalized B-score (activity score, 25-100; higher = stronger inhibition) at 10 µM | 310,000 compounds, 1.2% hits | HEK293 TMEM16A/YFP iodide influx fluorescence, ionomycin;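 active = ratio plate-corrected score three or more library SD toward inhibition, starting fluorescence score within five deviations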;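 also: score derived from kinetic fluorescence span divided by baseline fluorescence per well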
KLF5 inh: inhibitors of KLF5 expression | AID 1700 | DLD-1 KLF5 promoter-luciferase reporter, luminescence | inhibition, % at 5 µM | 290,000 compounds, 0.23% hits;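 active = inhibition above a per-plate limit of that plate's mean compound inhibition plus 3 SD, cut at about 60% in these data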;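 also: 0% = DMSO wells and 100% = LY294002 at 200 µM; higher means less KLF5 promoter-driven luciferase light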
aSyn UTR inh: 5' untranslated region of α-synuclein, MLPCN primary screen. alpha-synuclein 5'UTR reporter, inhibitor activity. 300,000 compounds, 0.82% hits. inhibition, % (tested at 7.5 µM); in the data active = inhibition above about 60%;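 also: H4 neuroglioblastoma cells stably carrying SNCA 5'UTR luciferase fusion; 0% = DMSO wells and 100% = positive control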
Jurkat NFkB inh: lowers PMA/ionomycin-induced NF-kB signal in Jurkat cells | inhibition, % at 4 µM | AID 435003 | 330,000 compounds, 0.53% hits | PMA/ionomycin-induced NF-kB luciferase reporter, luminescence; in the data active = inhibition above about 50%
Jurkat NFkB conf: lowers PMA/ionomycin-induced NF-kB signal in Jurkat cells; shares compounds with Jurkat NFkB inh; Jurkat NF-kB luciferase, 16 h; inhibition, % at 4 µM; 2,700 compounds, 27% hits; AID 435020;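 active = inhibition reaching about 45% at 4 µM in either replicate, limit read from the data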;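 also: plate controls were PMA/ionomycin stimulated DMSO wells for no effect and unstimulated DMSO wells for full effect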
* = called active by the depositor; i = inactive; ? = inconclusive; · = no result given. Compounds with a hit are over-represented: about 2.5% of the library has one in this group of screens.

SMILES	697 NFkB inh	TMEM16A act	TMEM16A inh	KLF5 inh	aSyn UTR inh	Jurkat NFkB inh	Jurkat NFkB conf
CN1CCCC1CCNc1ccc2c(=O)c3ccccc3oc2c1 (configuration not stated)	-160.7	i	i	-115.3	-129.5	-217.6	-37.6
CN1CCN(c2ccc(NC(=S)NC(=O)/C=C/c3ccco3)cc2)CC1	-83.8	i	i	-118.6	-147.0	-33.4	·
CCc1cc(C(=O)c2ccc(OC)cc2)c(NC(=O)CC(C)(C)CC(=O)O)s1	12.8	i	i	-26.0	20.8	4.1	·
COc1ccc(C)cc1NC(=O)CSc1ccc(-c2ccccn2)nn1	-5.2	i	i	-30.0	16.1	53.0*	20.1
CCOC(=O)c1c(NC(=O)COc2ccccc2F)sc2c1CC(C)(C)NC2(C)C	-10.9	i	i	·	20.5	-9.3	·
CN(c1ccccc1)S(=O)(=O)c1ccc(NC(=O)CC(=O)c2ccccc2)cc1	·	i	·	·	·	·	·
O=S1(=O)C=CC(Nc2cccc(Cl)c2)C1 (configuration not stated)	12.2	i	i	-3.7	-18.1	50.3*	18.3
COc1ccccc1NC(=S)NCCc1ccc(S(N)(=O)=O)cc1	18.4	i	i	-10.9	·	-7.8	·
CCOc1ccccc1C1CC(=O)Nc2cc3c(cc21)OCCO3 (configuration not stated)	-4.8	·	i	60.5	91.9*	69.9*	56.9*
CCOC(=O)Cn1c(COc2ccccc2OC)[n+](C)c2ccccc21	2.9	i	i	·	-0.8	8.3	·
COCCCNC(=O)C(=O)Nc1ccc2c(c1)N(S(=O)(=O)c1cccs1)CCC2	-2.7	i	i	·	?	61.8*	56.7*
CCCCn1nnc(NC(=O)c2sc3cc(Cl)ccc3c2Cl)n1	14.1	i	i	-36.0	-32.1	26.7	·
COc1ccc(CCNc2cc(N3CCN(C(=O)c4ccc(C)cc4)CC3)ccc2[N+](=O)[O-])cc1OC	7.3	·	i	-16.7	2.1	74.7*	66.8*
COC(=O)[C@@]12CCCCN1[C@H](c1ccc(-c3ccc(F)cc3)c(OC)c1)[C@@H]1C(=O)N(C)C(=O)[C@@H]12	21.4	i	i	·	·	25.9	·
C[C@H]1CC[C@]2(O[C@@H](CCO)C[C@H](O)[C@H]2O)O1	17.1	i	i	·	12.5	5.0	·
O=C(CNCc1ccccc1Cl)Nc1ccc2c(c1)OCCO2	-49.9	i	i	-119.4	-116.6	-89.7	·
NC(=O)c1c(NC(=O)c2ccccc2F)sc2c1CCCC2	-194.3	i	i	-190.9	-170.2	-173.7	-107.6
COC(=O)C1C(=O)c2c([nH]c(C(=O)OC3CCCC3C)c2C)CC1C (configuration not stated)	-161.2	i	i	-124.4	-168.2	-180.2	-112.0
COc1ccc([C@H]2CC(=O)C=C(c3ccc(OC)cc3OC)C2)cc1	-48.8	i	·	·	·	57.8*	48.1*
Cc1cccc(NC(=O)c2ccc3c(c2)OCCO3)c1	-116.4	i	·	39.2	-0.5	-116.8	·
CNC(=S)NCCc1ccc(OC)c(OC)c1	12.9	i	i	-13.2	28.9	9.7	·
CCn1c(/C=N/Nc2ccc(C(=O)O)cc2)nc2ccccc21	-12.8	i	i	4.2	-26.4	2.6	·
CCC(=O)Nc1ccc(OCc2nc3ccccc3s2)cc1	-213.5	i	i	-95.3	-124.7	-150.0	-92.8
O=C(Nc1nnc(C2=COCCO2)o1)c1cccc([N+](=O)[O-])c1	-9.4	i	i	-24.7	-8.3	-7.5	·
Nc1ccc(S(=O)(=O)c2cc(O)c3ccccc3c2O)cc1	·	i	·	·	·	·	·
SMILES	697 NFkB inh	TMEM16A act	TMEM16A inh	KLF5 inh	aSyn UTR inh	Jurkat NFkB inh	Jurkat NFkB conf
O=C(N/N=C/C(Cl)=C\c1ccccc1)c1cccs1	-217.4	i	i	-175.7	-92.0	-166.5	-91.9
Cc1cc(C(=O)CN2C(=O)c3ccccc3S2(=O)=O)c(C)n1-c1ccccc1	-33.6	i	i	3.0	120.1*	65.9*	-0.9
COc1cc(/C=N/n2nnnc2N)cc(Cl)c1OC	20.4	i	i	·	15.9	-5.5	·
O=C(NC1CCCCC1)c1ccc(-c2ccccc2F)o1	-163.2	i	·	·	·	-163.2	-122.0
O=C(CCCc1ccccc1)c1ccccc1	-95.8	i	i	-187.9	-104.9	-176.1	-100.6
COc1ccc(C2C(C#N)=C(N)OC(C(C)(C)C)=C2C#N)cc1OC (configuration not stated)	23.8	i	i	-35.2	8.0	2.2	·
O=C(CSc1nnnn1-c1ccccc1)NCCCN1CCCC1=O	0.2	i	·	·	·	1.8	·
COc1cccc(C(=O)Nc2ccc3c(C)cc(=O)oc3c2)c1	-131.5	i	i	-206.8	-49.9	-177.6	-111.4
Cc1ccsc1C(=O)N/N=C/c1ccc2c(c1)OCO2	-196.4	i	i	-197.0	-98.9	-153.7	-70.5
COc1cc2c(cc1OC)CN(C(=O)c1ccc3nc[nH]c3c1)CC2	-4.2	i	i	15.3	5.6	60.8*	22.2
CC1=C(C#N)C(c2cn(-c3ccccc3)nc2-c2cccs2)C(C#N)=C(C)N1	-29.8	i	i	8.7	-12.7	53.5*	-7.9
O=C(NC1CCCCC1)c1ccc(-c2cccc([N+](=O)[O-])c2)o1	-238.9	i	i	-140.7	-126.9	-160.6	-61.7
CCn1c(/C=C/c2c[nH]c3ccccc23)nc2ccccc2c1=O	-232.1	i	i	-130.3	-176.4	-266.2	-37.4
CN(CC(=O)Nc1ccc(F)cc1)C(=O)c1cccc(S(=O)(=O)N2CCN(c3ccc(F)cc3)CC2)c1	4.5	i	i	·	-13.8	11.6	·
Clc1cccc(Cl)c1/C=C/c1nc2ccccc2[nH]1	-111.1	i	25*	-69.3	-149.2	-158.5	-102.7
O=C(C1CC(=O)N(c2ccc3c(c2)OCCO3)C1)N1CCN(Cc2ccccc2F)CC1 (configuration not stated)	1.8	i	·	·	·	4.0	·
CC(NCc1ccc(-c2ccccc2)cc1)C(O)c1ccccc1 (configuration not stated)	-16.5	i	i	8.5	-35.4	54.8*	12.9
Cc1ccccc1NC(=O)Nc1ccc2c(c1)CCC2	-79.7	i	i	-152.6	-140.9	-106.7	·
CSc1nc(N)n2nc(-c3ccc(Cl)cc3)cc2n1	-205.7	i	i	-114.9	-58.7	-165.5	-90.2
COc1cccc(C(=O)NCCNC(=O)c2ccc(C)nc2)c1	17.7	i	i	-16.2	-23.2	2.7	·
O=C(COC(=O)c1ccc[nH]c1=O)Nc1ccc(S(=O)(=O)N2CCCC2)cc1	15.0	i	i	-26.0	9.2	10.8	·
CC1(C)C[C@@H](O)[C@]2(C)CC[C@]3(C)C(=CCC4[C@@]5(C)CC[C@H](O)[C@](C)(CO)C5CC[C@]43C)[C@@H]2C1 (some centres not stated)	16.3	i	·	·	·	7.4	·
O=c1c2ccccc2oc2ccc(NCCCN3CCOCC3)cc12	-101.9	i	i	-123.0	-107.8	-113.7	·
c1ccc(-c2cn3ccccc3n2)cc1	·	i	·	·	·	·	·
